RORg inh: blocks mouse ROR gamma transcriptional activity; Drosophila S2 Gal4-RORgamma UAS-luciferase reporter, 20 h; 310,000 compounds, 5.4% hits; Potency, µM (doses to about 53.6 µM), actives largely listed as inhibitors; AID 2551; note: nearly all actives have a fitted effect of over 60% in size
Target sequence (P51450 whole entry, looked up, the tested form may be a part): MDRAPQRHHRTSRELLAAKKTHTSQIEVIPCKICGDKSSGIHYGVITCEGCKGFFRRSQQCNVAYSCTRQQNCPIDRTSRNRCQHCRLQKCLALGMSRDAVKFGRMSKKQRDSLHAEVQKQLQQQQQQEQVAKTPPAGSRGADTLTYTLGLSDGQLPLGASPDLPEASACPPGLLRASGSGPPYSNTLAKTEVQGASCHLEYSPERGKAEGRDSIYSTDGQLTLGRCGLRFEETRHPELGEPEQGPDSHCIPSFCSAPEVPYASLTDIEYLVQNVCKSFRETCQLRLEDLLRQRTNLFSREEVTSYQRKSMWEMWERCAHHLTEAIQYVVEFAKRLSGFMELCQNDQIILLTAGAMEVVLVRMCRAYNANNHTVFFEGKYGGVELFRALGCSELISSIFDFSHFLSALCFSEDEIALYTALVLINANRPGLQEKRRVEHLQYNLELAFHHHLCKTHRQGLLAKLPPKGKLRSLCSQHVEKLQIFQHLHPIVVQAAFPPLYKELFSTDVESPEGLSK
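Schneider cells (Drosophila), stable Gal4 DBD–ROR gamma + UAS-luc; 1 hr cmpd preincubation; Cu2+ induction 700 uM final; 20 hr ambient; luminescence.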
KinaseGlo FLuc: blocks Kinase-Glo luciferase, a counter-screen artifact | Q27757 | Kinase-Glo luciferase, ATP luminescence, 8 min | Potency, µM (top dose mostly 38.3 µM), most hits filed as inhibitors | 200,000 compounds, 0.28% hits; note: nearly all actives have a fitted effect of over 60% in size
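Substrate mix (final 50 mM imidazole pH 7.2, 50 mM KCl, 7 mM MgCl2, 10 uM ATP, 0.01% Tween 20, 0.05% BSA) plus pin-tool compound, then Kinase-Glo detection mix; 8 min ambient, luminescence read.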
VP16 counter: inhibits Gal4-VP16 luciferase reporter, ROR gamma counter-screen | Drosophila S2 Gal4-VP16 UAS-luciferase, luminescence, 20 h | AID 2546 | 310,000 compounds, 3.5% hits | Potency, µM (highest dose often 53.6 µM), actives largely listed as inhibitors;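 note: Gal4-VP16 expression switched on by copper sulfate through the metallothionein promoter; nearly all actives have a fitted effect of over 50% in size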
Each line names hits and unclear results; the compound was inactive in the other large screens. Only some compounds are listed: those with a hit (about 6.2% of all), similar ones and a draw of the others. Calls come from the whole dose curve; as a rule, active = well fitted curve in the direction sought with a large enough effect; inconclusive = small, poorly fitted or top-dose-only effect, or another doubt; inactive = no such curve, though single readings can be large; an effect the other way counts as inactive or inconclusive.

Cc1ccc(SCCNC(=O)C(C)C)cc1	none
O=C(/C=C/NNC(=O)c1ccccc1)c1ccc([N+](=O)[O-])cc1	KinaseGlo FLuc inconclusive
CC(=O)Nc1ccc(OC(=O)c2ccccc2OC(C)=O)cc1	VP16 counter inconclusive (no result: KinaseGlo FLuc)
COc1ccccc1-c1c(-c2ccc(O)cc2O)n[nH]c1C(F)(F)F	RORg inh inconclusive (no result: KinaseGlo FLuc)
Cc1c(C(=O)Nc2ccc3c4c(cccc24)CC3)cccc1[N+](=O)[O-]	none
CC(C)c1ccc(C(=O)N2CCN(c3cnn(C)c(=O)c3Cl)CC2)cc1	RORg inh inconclusive
O=C(COc1ccccc1)Nc1cccc(-c2nnc(-c3ccccc3)o2)c1	VP16 counter inconclusive
c1ccc2c(c1)ncn2Cc1nnc2sc(-c3ccncc3)nn12	RORg inh inconclusive
Clc1ccccc1OCCn1cnc2ccccc21	none
CC(=O)Nc1nc2ccccc2n1Cc1ccccc1C	RORg inh 2µM, VP16 counter 3.2µM
Nc1c(C(=O)Nc2ccccc2Cl)nnn1-c1ccc2c(c1)OCCO2	RORg inh 0.0562µM, VP16 counter inconclusive (no result: KinaseGlo FLuc)
COc1cccc(C2=CC(c3ccccc3)n3nnnc3N2)c1 (stereo not given)	RORg inh inconclusive, VP16 counter 35µM
Cc1c(C(=O)OC/C(O)=C(\C#N)c2nc3ccccc3[nH]2)oc2ccc(Br)cc12	none (no result: KinaseGlo FLuc)
Cc1ccc(C(=O)Oc2coc(CSc3nnc(NC(=O)C4CC4)s3)cc2=O)cc1C	none
CC(NC(=O)C1CCN(C(=O)[C@@H]2Cc3ccccc3CN2)CC1)c1ccccc1 (stereo not given in full)	none (no result: KinaseGlo FLuc)
CC(=O)c1ccc(C2C=CC(O)C(CO)O2)cc1 (stereo not given)	none (no result: KinaseGlo FLuc)
O=C(O)c1c(Sc2ccccc2)c2cc(Cl)ccc2n1Cc1ccc(Cl)cc1	none
CNC(=S)Nc1ccc(Nc2ccccc2)cc1	RORg inh 11.2µM
CCOC(=O)C1=C(C)N(C)C(=S)NC1c1ccccc1 (stereo not given)	RORg inh 6.3µM, VP16 counter 8.9µM
CN(C(=S)NC1CCCCC1)C1(c2ccccc2Cl)CCCCC1=O (stereo not given)	RORg inh 13µM, VP16 counter inconclusive
CC(C)c1ccc(NC(=S)Nc2cccc3ccccc23)cc1	RORg inh 3.5µM, VP16 counter 7.1µM (no result: KinaseGlo FLuc)
C[C@H]1CCCC(=O)CCC/C=C/c2c(O)cc(O)cc2C(=O)O1	VP16 counter inconclusive (no result: KinaseGlo FLuc)
CN(C)CC(C)(C)CNC(C(=O)Nc1ccc(Cl)cc1C(F)(F)F)c1ccccc1 (stereo not given)	none
CCCCNC(=S)N/N=C/c1ccccc1F	RORg inh 2.5µM, VP16 counter 3.2µM
O=C(N/N=C/c1cccs1)c1c[nH]c2ccccc12	RORg inh inconclusive
CCOC(=O)N=Nc1c(O)n(Cc2ccccc2)c2ccccc12	RORg inh inconclusive (no result: KinaseGlo FLuc)
Cc1c(CC(=O)Nc2ccc(Cl)cc2)sc2ccc(Cl)cc12	none (no result: KinaseGlo FLuc)
CCOc1cc(C(=O)Nc2cc(C)ccn2)cc(OCC)c1OCC	RORg inh 15.8µM, VP16 counter inconclusive
COc1nn(-c2ccccc2)c(=O)c(Cl)c1Cl	RORg inh inconclusive, VP16 counter 11µM (no result: KinaseGlo FLuc)
O=C(c1ccccc1)N(Cc1ccc(F)cc1)C1CCS(=O)(=O)C1 (stereo not given)	RORg inh inconclusive
Cc1cc(NC(=O)c2cncc(Br)c2)ccc1NC(=O)c1cc2ccccc2o1	RORg inh inconclusive, VP16 counter 11.2µM (no result: KinaseGlo FLuc)
C/C(CCc1ccccc1)=N\NC(=O)C1C2CCCCC21 (stereo not given)	none
CCc1ccc(NC(=S)N(CCCN2CCOCC2)Cc2ccccn2)cc1	none
Cc1ccc(S(=O)(=O)NC(CC(C)C)C(=O)N2CCC(C)CC2)cc1 (stereo not given)	none
N=C(N)c1ccc(/C=C\c2ccc(C(=N)N)cc2)cc1	none (no result: RORg inh, VP16 counter)
COC(=O)c1ccc(C(NC(=O)OCc2ccccc2)/C(F)=C/[C@@H](C)C(=O)NC2CCCCC2)cc1 (stereo not given in full)	RORg inh inconclusive, VP16 counter inconclusive
COc1ccc(OCC(=O)Nc2ccccc2Cl)cc1	none
CCc1ccc2c(CN(C)Cc3ccccc3OC)cc(=O)oc2c1	none (no result: KinaseGlo FLuc)
CCc1cc(C(=O)N/N=C/c2ccc(OC)cc2)c2ccccc2n1	none (no result: KinaseGlo FLuc)
Nc1ccc(S(=O)(=O)Nc2nccc(/C=C/c3ccc([N+](=O)[O-])cc3)n2)cc1	none (no result: KinaseGlo FLuc)
CCOC(=O)c1cnc(-n2nc(C)cc2C)nc1NNc1ncc(-c2ccccc2)cn1	RORg inh 5.6µM, VP16 counter inconclusive (no result: KinaseGlo FLuc)
C=CCn1c(COc2ccccc2)nnc1SCc1ccc(C#N)cc1	none
Oc1cccc(/C=N/NC(=S)NCCN2CCOCC2)c1O	RORg inh 7.08µM, VP16 counter inconclusive
Cc1cc(C(=O)N/N=C2\CCCc3ccccc32)c(C)o1	none
Cc1ccc2nc(-c3ccc(-c4ccccn4)s3)cn2c1	RORg inh 0.18µM, VP16 counter 0.89µM (no result: KinaseGlo FLuc)
Cc1ccccc1C(=O)NCC(=O)NNC(=S)NC(=O)c1ccccc1C	RORg inh 5.6µM, VP16 counter inconclusive
CCc1cccc(NC(=S)Nc2cccc3ccccc23)c1	RORg inh 4µM, VP16 counter 7.9µM (no result: KinaseGlo FLuc)
O=C(N/N=C/c1cn(-c2cccs2)nc1-c1ccccc1)c1ccccc1Br	RORg inh 5.62µM, VP16 counter 6.31µM
COc1ccc(/C=C\C(=O)Nc2ccccc2C(=O)O)cc1OC	RORg inh inconclusive, VP16 counter 1.1µM
C=CC(=O)N1C(=O)c2ccccc2S1(=O)=O	none
CC(C)[C@H](NC(=O)[C@@H]1CSSC[C@H](NC(=O)[C@H](CC(=O)O)NC(=O)[C@H](C)NC(=O)[C@@H](NC(=O)CNC(=O)[C@H](C)N)[C@@H](C)O)C(=O)N[C@@H](Cc2ccccc2)C(=O)N[C@@H](Cc2c[nH]c3ccccc23)C(=O)N[C@@H](CCCCN)C(=O)N[C@@H](Cc2ccc(O)cc2)C(=O)N1)C(=O)O	none (no result: KinaseGlo FLuc)
Cc1cc(C)n(-c2ccnc3cc(Cl)ccc23)n1	none (no result: KinaseGlo FLuc)
CCC(=O)Nc1nnc(-c2ccco2)o1	RORg inh inconclusive
O=C(NCc1ccccn1)C(=O)NCC1OCCN1S(=O)(=O)c1ccc(Br)cc1 (stereo not given)	VP16 counter 25µM (no result: KinaseGlo FLuc)
CCSC1=NCCN1S(=O)(=O)c1ccc(NC(C)=O)cc1	none
CCC(=O)Nc1nc2ccccc2n1Cc1ccccc1Cl	RORg inh 0.4µM, VP16 counter 2.8µM (no result: KinaseGlo FLuc)
COc1cc(/C=N/NC(=S)NCCc2ccccc2)cc(OC)c1OC	RORg inh 13µM, VP16 counter inconclusive (no result: KinaseGlo FLuc)
COc1ccc(C(=O)N/N=C/c2ccc(OC(=O)c3ccccc3)cc2)cc1	none
CCc1ccc(OC(=O)/C=C/c2ccco2)cc1	none (no result: KinaseGlo FLuc)
CC(C)CC(NC(N)=O)C(=O)NCc1ccccc1Cl (stereo not given)	none (no result: KinaseGlo FLuc)
COc1ccc(-c2csc(NC(=S)NC(=O)c3cccs3)n2)cc1OC	RORg inh 4.5µM, VP16 counter 14µM
COc1cccc([C@@H]2Oc3ccc(OC)cc3C[C@H]2OC(=O)NS(=O)(=O)c2ccc(F)cc2)c1	none
O=C(NN=C1CCCC1)c1cccs1	RORg inh inconclusive, VP16 counter inconclusive
CC(=O)N1c2ccc(S(=O)(=O)N3CCC(C(=O)NC4CCCCC4)CC3)cc2CC1C (stereo not given)	none (no result: KinaseGlo FLuc)
c1csc(C2Nc3ccccc3-c3nc4ccccc4n32)c1 (stereo not given)	none
N#C/C(=C(/O)CSc1n[nH]c(N)n1)c1nc2ccccc2[nH]1	none (no result: KinaseGlo FLuc)
C=CCNC(=S)Nc1cccc2ccccc12	none
